Most compounds without a hit are left out; they make up all but 11% or so of the library.
BAZ2B inh = inhibitors of human BAZ2B bromodomain | hit rate 4.4% among 360,000 | Potency, µM (titrated, usually from 114 µM), most hits filed as inhibitors | Q9UIF8 | AlphaScreen BAZ2B-H3K14Ac peptide displacement | AID 504333; also: nearly all actives have a fitted effect of over 60% in size
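Protein-peptide AlphaScreen: BAZ2B 50 nM, b-H3K14Ac 50 nM, 1x PBS pH 7.4 + 0.01% Tween-20. Preincubation 30 min RT; cpd 30 min RT (top 110 uM); beads 20 min RT, light-protected.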
JMJD2A Tudor = JMJD2A Tudor domain (human) inhibition. O75164. AlphaScreen JMJD2A-Tudor / H3K4me3 peptide binding. hit rate 4.4% among 390,000. AID 504339. Potency, µM (top dose mostly 114 µM), hits mostly inhibitors; also: nearly all actives have a fitted effect of over 50% in size
L3MBTL1 block = L3MBTL1 (human) inhibition | Q9Y468 | AlphaScreen L3MBTL1–H3K9me1 peptide binding | Potency, µM (top dose mostly 57.1 µM), usual class: inhibitors | hit rate 0.66% among 230,000; also: nearly all actives have a fitted effect of over 60% in size
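Displacement of a biotinylated histone H3(1-15) peptide monomethylated at Lys9 (75 nM) from L3MBTL1 (50 nM) was measured by AlphaScreen after a 30 min room-temperature compound incubation; cefsulodin titration served as intraplate control.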
HP1b binding inh = HP1-beta chromodomain-methylated histone interaction inhibition; Potency, µM (top dose mostly 114 µM), actives largely listed as inhibitors; hit rate 0.56% among 390,000; AlphaScreen HP1-beta / biotin-H3K9me3 peptide binding; also: nearly all actives have a fitted effect of over 70% in size
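AlphaScreen: HP1-beta (50 nM) preformed 30 min with biotin-H3(1-18)K9me3 peptide (50 nM) in PBS pH 7.4, 0.01% Tween-20. Compound added for 30 min at RT, then streptavidin donor/nickel chelate acceptor beads (10 ug/mL) for 30 min.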
G9a inh = blocks human histone lysine methyltransferase G9a. hit rate 8.8% among 350,000. Potency, µM (highest dose often 102 µM), actives largely listed as inhibitors. G9a H3K9 monomethylation, AlphaScreen, 2 h; also: nearly all actives have a fitted effect of over 75% in size
Target sequence (Q96KQ7 913-1193 limits assumed): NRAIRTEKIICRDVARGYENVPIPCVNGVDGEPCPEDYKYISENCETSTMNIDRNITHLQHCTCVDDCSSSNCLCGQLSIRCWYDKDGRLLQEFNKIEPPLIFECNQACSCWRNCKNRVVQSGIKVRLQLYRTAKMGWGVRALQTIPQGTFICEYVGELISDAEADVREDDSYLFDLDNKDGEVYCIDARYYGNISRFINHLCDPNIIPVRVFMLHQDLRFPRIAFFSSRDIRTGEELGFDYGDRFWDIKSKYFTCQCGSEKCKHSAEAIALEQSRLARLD
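AlphaScreen read-out: biotin-H3K9 peptide (500 nM) methylation by 20 nM enzyme with 20 uM SAM, 2 h at room temperature after 15 min compound preincubation; anti-monomethyl H3K9 antibody plus donor/acceptor beads, 10 min dark.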
Each line names hits and unclear results; the compound was inactive in the other large screens. Calls follow the shape of the dose curve; as a rule, active = well fitted inhibition curve with a large enough effect; inconclusive = small, poorly fitted or top-dose-only effect; inactive = no such curve, though single readings can be large or run the other way.

COc1ccc(CNc2nc(N)nc3nc[nH]c23)cc1	none (no result: BAZ2B inh, L3MBTL1 block, G9a inh)
CCCCNC(=O)CSc1nc(O)c(Cc2ccc(OC)cc2)c(=O)[nH]1	none (no result: L3MBTL1 block)
COc1ccc2c(C)c(CCC(=O)NCc3ccc(C)cc3)c(=O)oc2c1	none (no result: L3MBTL1 block)
O=C(Cc1ccc(Br)cc1)Nc1ccc(S(=O)(=O)NCC2CCCO2)cc1 (configuration not stated)	JMJD2A Tudor 22.4µM
CCO/C=C1/C(=O)N(c2ccccc2OC)C(=O)c2ccccc21	JMJD2A Tudor inconclusive, G9a inh 28.2µM
COc1ccc(Nc2c3c(nc4ccccc24)CCCC3)cc1OC	BAZ2B inh inconclusive, JMJD2A Tudor inconclusive, HP1b binding inh inconclusive (no result: L3MBTL1 block)
Cc1cccc(NNC(=O)C2CCC2)c1	G9a inh 32µM
Cc1ccc(N(Cc2ccccc2F)S(C)(=O)=O)cc1C	BAZ2B inh 56.2µM (no result: L3MBTL1 block)
COCc1nnc(NC(=O)C2CC(=O)N(c3ccc(C)c(Cl)c3)C2)s1 (configuration not stated)	G9a inh 16µM
Fc1ccc(CNc2ncnc3nc[nH]c23)cc1	none (no result: BAZ2B inh, L3MBTL1 block, G9a inh)
CC1=CC(c2ccccc2)NC(=S)N1 (configuration not stated)	none
CC(C)Sc1nc2sccc2c(=O)n1-c1ccccc1	G9a inh 40µM (no result: L3MBTL1 block)
Cc1cc(Cl)ccc1OCC(=O)OCC(=O)N1CCC(C(N)=O)CC1	none
CC(C)CNC(=O)COC(=O)c1c2c(nc3ccccc13)CCC2	BAZ2B inh 56.2µM, G9a inh inconclusive (no result: L3MBTL1 block)
CSc1nc2c(c(=O)[nH]c(=O)n2C)n1Cc1ccccc1	none
Cc1ccc(C(=O)OCC(=O)Nc2ccccc2)cc1NC(=O)c1ccco1	none (no result: BAZ2B inh)
